Reference: PubChem BioAssay (NCATS)
A number with no mark means an inactive call. Inconclusive results are not listed. Activity calls are given as the source filed them. Unless noted, calls follow the shape of the dose curve; as a rule, active = well fitted curve in either direction with a large enough effect (not every such curve was filed as active); inconclusive = small, poorly fitted or top-dose-only effect, or another doubt; inactive = flat fitted curve, though single readings scatter.

Legend:
[1] = target: Lysosomal acid glucosylceramidase (Homo sapiens) (UniProt P04062); assay: Glucocerebrosidase-p2 (AID 348; in the data active = potency below about 10 µM; also: potency is read from the fitted curve at half-maximal effect); conditions: purified GBA, blue fluorogenic substrate, 40 min
Chain of Lysosomal acid glucosylceramidase (Homo sapiens) (P04062 whole entry, looked up): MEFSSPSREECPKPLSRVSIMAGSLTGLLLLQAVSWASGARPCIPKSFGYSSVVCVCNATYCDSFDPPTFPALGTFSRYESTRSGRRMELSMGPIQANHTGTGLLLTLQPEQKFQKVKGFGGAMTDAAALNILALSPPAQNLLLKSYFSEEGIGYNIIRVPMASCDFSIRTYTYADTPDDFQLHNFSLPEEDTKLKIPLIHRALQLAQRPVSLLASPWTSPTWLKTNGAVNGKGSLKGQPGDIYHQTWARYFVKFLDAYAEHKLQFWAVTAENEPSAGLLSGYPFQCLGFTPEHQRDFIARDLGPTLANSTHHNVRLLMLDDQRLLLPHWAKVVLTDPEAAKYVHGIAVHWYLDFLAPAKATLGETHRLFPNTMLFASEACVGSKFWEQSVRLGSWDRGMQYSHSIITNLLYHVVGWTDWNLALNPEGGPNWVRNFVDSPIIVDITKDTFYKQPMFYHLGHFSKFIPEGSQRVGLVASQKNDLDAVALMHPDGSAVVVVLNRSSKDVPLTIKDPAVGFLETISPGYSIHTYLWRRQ
Method in brief: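 Normal human glucocerebrosidase (0.2 nM) with blue fluorogenic substrate (80 uM final) in citrate/phosphate pH 5.9 with 10mM sodium taurocholate, 0.01% tween-20; 40 min RT, NaOH/glycine stop; fluorescence Ex 365/Em 440; AC50 from a titration from 0.6 nM upwards.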

[2] = AP1 Signaling Pathway (AID 357); conditions: ME-180 AP-1-bla reporter, EGF-induced, beta-lactamase ratio, 5 h; at 7.69 µM (top of the series) unless noted;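 also: ME-180 reporter cells stimulated with EGF at its EC50 level; % is scaled to controls: 0 for no effect and ±100 for the full control effect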
Method in brief: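 A ratiometric CCF4 readout (405 nm excitation; 460 and 530 nm emission) quantified AP-1-driven beta-lactamase in ME-180 cells after 5 h with compound and EC50 EGF; AC50 values were derived for activators and inhibitors.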

[3] = target: Glucocorticoid receptor (Homo sapiens) (UniProt P04150); assay: GR-GFP Redistribution (AID 450;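 active = compounds whose dose series gives a full or clear partial fitted curve of increased nuclear translocation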; also: potency is read from the fitted curve at half-maximal effect); conditions: U2OS GR-GFP nuclear translocation, laser cytometry, 2 h
Chain of Glucocorticoid receptor (Homo sapiens) (P04150 whole entry, looked up, the tested form may be a part): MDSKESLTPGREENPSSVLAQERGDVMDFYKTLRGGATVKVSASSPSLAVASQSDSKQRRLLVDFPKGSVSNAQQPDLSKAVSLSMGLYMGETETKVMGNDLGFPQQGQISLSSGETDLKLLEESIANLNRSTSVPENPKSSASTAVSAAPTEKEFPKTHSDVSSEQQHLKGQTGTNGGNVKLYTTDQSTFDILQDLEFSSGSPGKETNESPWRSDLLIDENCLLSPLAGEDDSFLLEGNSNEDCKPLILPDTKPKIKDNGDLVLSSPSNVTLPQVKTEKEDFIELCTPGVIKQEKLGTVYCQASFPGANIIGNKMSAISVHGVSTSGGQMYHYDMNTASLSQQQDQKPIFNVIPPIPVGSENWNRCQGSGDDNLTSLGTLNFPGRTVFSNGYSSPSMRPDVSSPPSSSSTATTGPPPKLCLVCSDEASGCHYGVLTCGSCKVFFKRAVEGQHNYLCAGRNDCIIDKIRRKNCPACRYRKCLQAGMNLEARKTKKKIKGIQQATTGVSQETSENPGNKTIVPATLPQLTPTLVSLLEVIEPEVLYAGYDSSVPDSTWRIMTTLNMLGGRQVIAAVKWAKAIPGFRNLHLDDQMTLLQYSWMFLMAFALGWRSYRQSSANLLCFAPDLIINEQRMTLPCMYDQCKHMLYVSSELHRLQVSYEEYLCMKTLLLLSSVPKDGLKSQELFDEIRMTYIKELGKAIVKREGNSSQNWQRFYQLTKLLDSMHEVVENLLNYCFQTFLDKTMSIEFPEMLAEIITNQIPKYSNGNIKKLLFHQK

[4] = target: Glucocorticoid receptor (Homo sapiens) (UniProt P04150); assay: GR-EFC Redistribution (AID 451; calls by dose curve; also: potency is read from the fitted curve at half-maximal effect); conditions: CHO-K1 GR-EFC translocation, beta-gal luminescence, 2 h
Method in brief: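 Translocation of GR-ED fusion to nuclear EA restores b-gal, read by luminescence after 1 h room-temperature detection. Engineered CHO-K1 biosensor cells, 1,000/well, exposed 2 h at 37 C to titrations up to 46 uM final.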

[5] = target: Mitogen-activated protein kinase 10 (Mus musculus) (UniProt Q61831); assay: JNK3 AlphaScreen Assay (AID 530); conditions: JNK3 lysate, c-Jun phosphorylation; series mostly up to 57.1 µM;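 also: kinase came from lysate of stimulated human HepG2 cells; signal reports phosphorylation of biotinylated GST-cJun 1-79 at Ser73 with 10 µM ATP; % is scaled to controls: 0 for no effect and ±100 for the full control effect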
Method in brief: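 qHTS titrations with 15 min compound pre-incubation before adding ATP (10 uM final). Read-out: AlphaScreen of Ser73-phosphorylated biotin-GST-cJun using HepG2 lysate JNK3 activated by IL-1β and TNFα.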

[6] = target: 3',5'-cyclic-AMP phosphodiesterase 4B (Homo sapiens) (UniProt Q07343); assay: qHTS Assay for Inhibitors of PDE-IV (AID 607; active = well fitted activation curve with a large enough effect in the main read-out, with a control signal flat, not every such curve was filed as active; also: % of control where 0% means no effect); conditions: HEK293 ACTOne CNG channel cells, membrane potential fluorescence; series mostly up to 22.9 µM
Chain of 3',5'-cyclic-AMP phosphodiesterase 4B (Homo sapiens) (Q07343 whole entry, looked up): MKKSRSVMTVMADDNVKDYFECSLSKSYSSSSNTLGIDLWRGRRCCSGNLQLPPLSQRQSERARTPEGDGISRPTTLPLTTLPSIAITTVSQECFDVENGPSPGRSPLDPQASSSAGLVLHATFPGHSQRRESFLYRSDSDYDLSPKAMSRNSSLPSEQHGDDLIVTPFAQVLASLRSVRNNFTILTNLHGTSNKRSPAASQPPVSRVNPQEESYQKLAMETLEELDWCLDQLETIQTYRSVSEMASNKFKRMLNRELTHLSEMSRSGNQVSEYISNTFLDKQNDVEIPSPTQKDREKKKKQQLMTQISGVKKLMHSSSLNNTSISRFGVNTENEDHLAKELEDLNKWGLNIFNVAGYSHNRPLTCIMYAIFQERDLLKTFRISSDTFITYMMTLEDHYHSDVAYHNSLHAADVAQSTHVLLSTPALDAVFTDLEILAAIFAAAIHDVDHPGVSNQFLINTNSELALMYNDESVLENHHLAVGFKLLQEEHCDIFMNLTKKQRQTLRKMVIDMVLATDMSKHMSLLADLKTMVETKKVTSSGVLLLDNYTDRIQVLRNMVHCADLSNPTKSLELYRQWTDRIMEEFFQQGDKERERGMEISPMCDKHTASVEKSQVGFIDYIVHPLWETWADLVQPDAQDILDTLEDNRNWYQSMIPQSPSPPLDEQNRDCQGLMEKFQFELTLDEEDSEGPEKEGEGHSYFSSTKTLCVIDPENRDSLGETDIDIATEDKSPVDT
Method in brief: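 Live HEK293 cells with a modified cyclic nucleotide-gated (CNG) channel report intracellular cAMP via membrane-potential dye fluorescence (ex 535/em 590 nm). Endogenous PDE-IV was targeted. Compounds were tested at up to 22.9 uM final; RO 20-1724 100 uM served as control.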

[7] = Stat Signaling Pathway (AID 446); conditions: ME-180 (cervical carcinoma) SIE beta-lactamase reporter, IL-6 stimulated, 5 h; at 7.69 µM (top of the series) unless noted;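 also: ME-180 cervical cancer cells given 40 pM IL-6 alongside compound; SIE-controlled beta-lactamase reporter measured as 460/530 nm FRET emission ratio; % is scaled to controls: 0 for no effect and ±100 for the full control effect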
Method in brief: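 Overnight-plated ME-180 cells bearing a STAT Inducible Element beta-lactamase reporter; 5 h co-exposure to compound and 40 pM IL-6; values normalized to 300 pM IL-6 and 125 nM JAK inhibitor controls.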

[8] = target: Cytochrome P450 2C19 (Homo sapiens) (UniProt P33261); assay: qHTS Assay for Inhibitors and Substrates of Cytochrome P450 2C19 (AID 899; active = well fitted inhibition curve with a large enough effect; also: nearly all actives have a fitted effect of over 60% in size; also: potency is read from the fitted curve at half-maximal effect); conditions: recombinant CYP2C19, luciferin-H EGE luminescence; series mostly up to 11.4 µM
Chain of Cytochrome P450 2C19 (Homo sapiens) (P33261 whole entry, looked up): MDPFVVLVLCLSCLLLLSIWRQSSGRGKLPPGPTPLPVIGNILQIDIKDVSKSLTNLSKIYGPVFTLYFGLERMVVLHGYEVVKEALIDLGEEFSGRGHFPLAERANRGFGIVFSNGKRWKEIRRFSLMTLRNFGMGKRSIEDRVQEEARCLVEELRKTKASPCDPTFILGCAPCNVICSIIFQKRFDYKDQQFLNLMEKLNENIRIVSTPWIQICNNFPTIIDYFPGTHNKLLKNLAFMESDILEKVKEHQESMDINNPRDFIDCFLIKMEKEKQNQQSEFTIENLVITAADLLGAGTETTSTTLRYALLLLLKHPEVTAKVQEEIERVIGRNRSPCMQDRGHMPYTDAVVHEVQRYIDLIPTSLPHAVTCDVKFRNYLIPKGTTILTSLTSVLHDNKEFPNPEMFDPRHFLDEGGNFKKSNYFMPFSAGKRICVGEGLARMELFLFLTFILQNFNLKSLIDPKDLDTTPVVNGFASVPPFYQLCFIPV
Method in brief: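 Reactions contain 5nM enzyme, 10uM Luciferin-H EGE (KM) and 50mM KPO4; compound preincubates 10 min at 37C, NADPH regeneration starts turnover for 60 min. Luminescence after detection reagent gives activity.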

[9] = target: Cytochrome P450 1A2 (Homo sapiens) (UniProt P05177); assay: p450-cyp1a2 (AID 410; calls by dose curve;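 also: -100% = full effect of reference inhibitor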); conditions: recombinant CYP1A2, luciferin-ME demethylation, luminescence; series mostly up to 11.4 µM
Chain of Cytochrome P450 1A2 (Homo sapiens) (P05177 whole entry, looked up): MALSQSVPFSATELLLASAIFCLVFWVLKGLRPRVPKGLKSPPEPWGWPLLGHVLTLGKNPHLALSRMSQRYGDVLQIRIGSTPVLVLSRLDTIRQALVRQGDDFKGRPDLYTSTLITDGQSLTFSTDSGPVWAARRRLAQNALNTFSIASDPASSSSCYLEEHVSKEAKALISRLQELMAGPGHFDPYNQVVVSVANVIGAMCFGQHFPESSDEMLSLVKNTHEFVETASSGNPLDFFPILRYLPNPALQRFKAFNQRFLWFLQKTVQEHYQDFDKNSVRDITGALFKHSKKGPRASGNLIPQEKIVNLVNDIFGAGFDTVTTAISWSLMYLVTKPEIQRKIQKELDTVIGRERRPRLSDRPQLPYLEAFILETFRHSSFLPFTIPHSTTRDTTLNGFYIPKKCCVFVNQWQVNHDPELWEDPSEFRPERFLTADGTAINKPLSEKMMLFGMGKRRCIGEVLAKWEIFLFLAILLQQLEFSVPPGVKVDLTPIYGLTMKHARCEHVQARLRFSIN
Method in brief: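 Luminescent demethylation readout: Luciferin-ME (100uM, equal to Km) turned over by 20nM CYP1A2 for 60 min at room temperature after NADPH regeneration addition, following 10 min compound preincubation. Normalization used 57 uM furafylline as full inhibition.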

[10] = NFAT Signaling Pathway (AID 444); conditions: Jurkat NFAT-bla M1, carbachol, beta-lactamase ratio, 5 h; at 7.69 µM (top of the series) unless noted;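 also: carbachol stimulus at about its EC50 of 1 µM final; % is scaled to controls: 0 for no effect and ±100 for the full control effect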
Method in brief: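 Read-out: CCF4 FRET ratio (460 nm/530 nm) after 1 h RT dye loading, used for %activity and AC50 from titration series. Cells: Jurkat NFAT-β-lactamase/M1 line, treated with compound plus 1 uM carbachol for 5 h, 37 °C.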

[11] = target: Cytochrome P450 2C9 (Homo sapiens) (UniProt P11712); assay: qHTS Assay for Inhibitors and Substrates of Cytochrome P450 2C9 (AID 883; active = well fitted inhibition curve with a large enough effect; also: potency is read from the fitted curve at half-maximal effect; nearly all actives have a fitted effect of over 60% in size); conditions: recombinant CYP2C9, luciferin-H luminescence, 60 min; series mostly up to 57.1 µM
Chain of Cytochrome P450 2C9 (Homo sapiens) (P11712 whole entry, looked up): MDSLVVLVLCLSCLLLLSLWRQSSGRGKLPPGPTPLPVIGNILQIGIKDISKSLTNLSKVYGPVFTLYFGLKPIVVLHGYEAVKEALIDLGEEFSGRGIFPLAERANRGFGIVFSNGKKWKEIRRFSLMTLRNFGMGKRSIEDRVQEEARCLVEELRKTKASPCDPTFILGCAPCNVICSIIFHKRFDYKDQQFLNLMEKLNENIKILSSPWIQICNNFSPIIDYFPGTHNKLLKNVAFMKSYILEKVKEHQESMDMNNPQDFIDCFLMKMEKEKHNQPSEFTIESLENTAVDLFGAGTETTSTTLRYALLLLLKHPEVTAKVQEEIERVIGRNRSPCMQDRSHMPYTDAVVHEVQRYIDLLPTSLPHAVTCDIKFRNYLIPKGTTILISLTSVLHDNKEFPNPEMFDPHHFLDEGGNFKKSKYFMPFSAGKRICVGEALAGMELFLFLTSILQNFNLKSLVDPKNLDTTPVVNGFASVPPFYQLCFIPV
Method in brief: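 Turnover of Luciferin-H (100uM, KM) by 10nM human CYP2C9 was measured over 60 min at 37C with NADPH regeneration; inhibitors and some substrates reduce luminescence. Data normalized to sulphaphenazole 57uM.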

| SMILES | Potency [1] [µM] | activity change, negative = inhibition [2] | Potency [3] [µM] | Potency [4] [µM] | activity change, negative = inhibition [5] | outcome [6] | activity, negative = inhibition [7] [%] | Potency [8] | Potency [9] | activity change, negative = inhibition [10] [%] | Potency [11] | activity change, negative = inhibition [9] |
| --- | --- | --- | --- | --- | --- | --- | --- | --- | --- | --- | --- | --- |
| CC[C@H]1CN2CCc3cc(OC)c(OC)cc3[C@H]2C[C@@H]1C[C@H]1NCCc2c1[nH]c1ccc(O)cc21 | > 11.4 | -118% (active) | > 46 | > 9.22 | -2.73% [at 11.4 µM] | inactive |  |  |  |  |  |  |
| C[C@@]12CC[C@H](O)C[C@@H]1CC[C@@H]1[C@@H]2CC[C@@]2(C)[C@@H](C3=CC(=O)OC3)[C@H](O)C[C@]12O | > 11.4 | 15.5% | > 46 | > 9.22 |  | inactive | 8.74 | inactive |  |  |  |  |
| CS(=O)(=O)O[C@H]1CN2CCC1CC2 | > 11.4 |  | > 46 | > 9.22 | 2.61% [at 11.4 µM] | inactive | -2.65 |  | inactive | -10.5 |  |  |
| C[C@@]12Cc3cnc(-c4ccccc4)nc3C[C@@H]1CC[C@@H]1[C@H]3CC[C@@](C)(O)[C@]3(C)CC[C@@H]12 | > 11.4 | 5.09% |  | > 9.22 | 3.79% [at 11.4 µM] | inactive | 1.77 |  |  |  |  |  |
| CC(C)[C@@H](Br)C(=O)NCC(=O)O | > 11.4 | 5.1% | > 46 | > 9.22 | 4.52% [at 11.4 µM] | inactive | 11.3 |  |  |  |  |  |
| C(=NCCN1CCOCC1)=NC1CCCCC1 | > 11.4 | -1.14% | > 46 |  | 3.92% [at 11.4 µM] | inactive | 19.2 |  |  |  |  |  |
| Cc1ccc(NC(=[OH+])c2cc3ccccc3cc2O)c(C)c1.Cc1ccc(NC(=[OH+])c2cc3ccccc3cc2O)c(C)c1.[Ni] | > 11.4 |  | > 46 | > 9.22 | 1.02% [at 11.4 µM] |  |  | 2 µM (active) |  |  | 3.16 µM (active) |  |
| CC[C@]1(OC(=O)CN)C(=O)OCc2c1cc1n(c2=O)Cc2cc3ccccc3nc2-1 | > 11.4 |  | > 46 | > 9.22 | -1.42% [at 11.4 µM] | inactive |  |  |  |  |  | -17.6% [at 2.29 µM] |
| CC(=O)O[C@H]1CC[C@H]2[C@@H]3CCC4=C[C@@H](C5SCCS5)[C@H](OC(C)=O)C[C@]4(C)[C@H]3CC[C@@]12C | > 11.4 | -2.54% | > 46 | > 9.22 | 5.72% [at 11.4 µM] | inactive | 0.282 |  |  |  |  |  |
